# From PubChem BioAssay AID493220 (National Center for Advancing Translational Sciences (NCATS), 2011)
# Records with an inconclusive call do not appear. The source made the active and inactive calls. The call rests on the fitted dose curve.
# Molecular target: Polyunsaturated fatty acid lipoxygenase ALOX15 (Homo sapiens) (UniProt P16050)
# Assay: Inhibitors of 12-hLO (12-human lipoxygenase): 15hLO-1 Cuvette-Based Inhibition Counterscreen Assay for 12hLO Followup Compounds
# Conditions: purified 15hLO-1, UV 234 nm product formation
# Description: Human lipoxygenase 15hLO-1 is a member of the closely related lipoxygenase family of enzymes which catalyze the site-specific oxidation of arachidonic acid to various hormone precursor molecules and as such is a candidate for drug development in a variety of disease areas, such as cancer and inflammation. The enzyme activity of 15hLO-1 was determined by a direct measurement of product formation by monitoring the absorbance at 234 nm in a 2 mL cuvette. IC50 values of inhibitors were obtained by measuring the enzymatic rate at a variety of concentrations (Carroll et al, Segraves et al). A purified preparation of human 15hLO-1 was supplied by Professor Ted Holman, University of California, Santa Cruz. This assay was run against 12hLO followup compounds with the goal of identifying selective 12hLO inhibitors. Assay Provider: Holman, T.R., University of California, Santa Cruz Screening Center PI: Austin, Christopher P. Screening Center: NIH Chemical Genomics Center
# For control experiments, 2 mL of substrate buffer (10 uM arachidonic acid / 25 mM HEPES / 0.01% (v/v) Triton X-100, pH 8.0) was aliquoted in a cuvette with a magnetic stir bar. After equilibrium was ensured, an aliquot of inhibitor solvent was added (DMSO), and equilibrium was once again assured. […] 3; No change in absorbance ensured. […] 5; No change in absorbance ensured. […]
# Polyunsaturated fatty acid lipoxygenase ALOX15 (Homo sapiens), sequence (P16050 whole entry, looked up): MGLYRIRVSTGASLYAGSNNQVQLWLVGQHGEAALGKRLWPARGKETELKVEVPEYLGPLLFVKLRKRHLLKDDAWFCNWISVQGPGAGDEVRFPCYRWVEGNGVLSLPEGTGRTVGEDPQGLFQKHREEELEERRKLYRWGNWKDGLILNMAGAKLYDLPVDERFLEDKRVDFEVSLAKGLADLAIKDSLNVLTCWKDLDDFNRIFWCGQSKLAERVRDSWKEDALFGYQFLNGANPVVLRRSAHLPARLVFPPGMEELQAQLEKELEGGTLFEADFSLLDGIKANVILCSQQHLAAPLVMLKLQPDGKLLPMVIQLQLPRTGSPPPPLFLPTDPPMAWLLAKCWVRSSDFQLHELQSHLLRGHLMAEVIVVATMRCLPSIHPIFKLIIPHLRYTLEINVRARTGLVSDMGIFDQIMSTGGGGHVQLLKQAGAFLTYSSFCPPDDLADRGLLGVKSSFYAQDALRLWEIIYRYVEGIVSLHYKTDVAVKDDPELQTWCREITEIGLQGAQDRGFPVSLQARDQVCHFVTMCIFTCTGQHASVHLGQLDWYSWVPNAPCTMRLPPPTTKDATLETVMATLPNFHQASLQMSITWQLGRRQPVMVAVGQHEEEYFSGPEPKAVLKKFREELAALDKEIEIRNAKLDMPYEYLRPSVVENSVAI
smiles,measurement,value
CC(Oc1ccc(Cl)cc1Cl)C(=O)Nc1ccc(S(=O)(=O)Nc2cnc3ccccc3n2)cc1 (stereo unspecified),Potency,30.8 µM (active)
